The results in this text go back to PMC4336329 (PLoS ONE, 2015).

Each structure is given as a SMILES string. The campaign covered roughly 310,000 compounds. About 14,000 (4.5%) showed an effect of 50% or more. The effect is printed as a negative number. This is one part of a sample in which strong results are shown more often than they occur.
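Further: peak tail current of the secondary pulse compared with the same well before compound.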

Sequence of human ether-à-go-go-related gene (hERG) potassium channel (Q12809 whole entry, looked up): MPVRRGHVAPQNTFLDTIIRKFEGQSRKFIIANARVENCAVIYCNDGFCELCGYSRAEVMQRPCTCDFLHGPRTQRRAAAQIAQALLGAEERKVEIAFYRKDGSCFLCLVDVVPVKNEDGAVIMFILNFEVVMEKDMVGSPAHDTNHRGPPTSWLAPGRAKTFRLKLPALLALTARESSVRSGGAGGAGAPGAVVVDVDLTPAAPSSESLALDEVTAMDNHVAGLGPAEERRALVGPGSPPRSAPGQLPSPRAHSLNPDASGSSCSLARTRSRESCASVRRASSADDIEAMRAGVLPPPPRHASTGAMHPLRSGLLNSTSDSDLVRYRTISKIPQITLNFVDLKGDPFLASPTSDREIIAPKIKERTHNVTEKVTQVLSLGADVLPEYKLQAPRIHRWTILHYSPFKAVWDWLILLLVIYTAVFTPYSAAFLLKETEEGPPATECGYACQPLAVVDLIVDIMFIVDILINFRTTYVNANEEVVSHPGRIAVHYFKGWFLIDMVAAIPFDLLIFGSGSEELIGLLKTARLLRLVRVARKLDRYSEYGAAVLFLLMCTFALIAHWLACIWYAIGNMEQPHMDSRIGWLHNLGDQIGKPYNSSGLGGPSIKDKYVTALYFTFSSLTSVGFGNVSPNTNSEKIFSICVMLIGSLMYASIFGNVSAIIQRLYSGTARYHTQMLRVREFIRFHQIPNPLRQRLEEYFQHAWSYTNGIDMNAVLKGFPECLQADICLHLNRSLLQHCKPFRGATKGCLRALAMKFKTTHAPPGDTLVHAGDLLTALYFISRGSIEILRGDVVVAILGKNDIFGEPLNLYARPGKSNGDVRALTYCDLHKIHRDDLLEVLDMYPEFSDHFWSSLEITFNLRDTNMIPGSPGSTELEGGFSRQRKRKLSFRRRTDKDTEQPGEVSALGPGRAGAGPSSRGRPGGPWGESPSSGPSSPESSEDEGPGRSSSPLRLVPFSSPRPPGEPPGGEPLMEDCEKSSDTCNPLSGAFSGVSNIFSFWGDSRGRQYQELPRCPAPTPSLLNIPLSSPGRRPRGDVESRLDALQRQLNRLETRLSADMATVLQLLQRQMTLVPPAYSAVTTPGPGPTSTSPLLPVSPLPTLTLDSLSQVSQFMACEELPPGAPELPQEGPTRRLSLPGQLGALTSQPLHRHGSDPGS

The assay addresses human ether-à-go-go-related gene (hERG) potassium channel (human, UniProt Q12809). Briefly: primary screen, population patch clamp on CHO cells stably expressing hERG; higher = less effect of the substance.
`COc1ccc(Nc2ncccc2C(=O)Nc2ccccc2)cc1`: the “hERG current change (%, negative = inhibition) at 10uM” value amounted to -9.63%. On to `O=C(c1ccccn1)C1CCCN(Cc2nc(Cc3cccc(F)c3)no2)C1` (stereo not shown), for which the “hERG current change (%, negative = inhibition) at 10uM” value is reported as -5.63%. As to `Cl.O=C(NCCCN1CCOCC1)c1ccc(CSc2ccc(Cl)cc2)cc1`, the “hERG current change (%, negative = inhibition) at 10uM” value is -59.2%. Regarding `COc1ccc(CN(C2CCCC2)S(=O)(=O)c2ccc(-n3cnnn3)cc2)cc1OC`, the “hERG current change (%, negative = inhibition) at 10uM” value is listed as -64%. As for `CCOc1cccc2cc(C(=O)N3CCOCC3)c(=O)oc12`, the “hERG current change (%, negative = inhibition) at 10uM” value came to 14.6%. `COc1ccc(NC(=O)C(=O)NCCN2CCN(C(=O)c3cccs3)CC2)cc1`: the “hERG current change (%, negative = inhibition) at 10uM” value is reported as -45.1%. As for `CCc1ccc(NC(=O)CSc2nc(=O)n(CCCN3CCOCC3)c3c2CCC3)cc1`, the “hERG current change (%, negative = inhibition) at 10uM” value is -40%. Regarding `Cc1nn(-c2nc3ccccc3[nH]2)c(N)c1-c1ccccc1`, the “hERG current change (%, negative = inhibition) at 10uM” value is 0.295%. Turning to `COc1ccc(-c2[nH]ncc2[C@@H]2C[C@H]3CN(Cc4ccccc4C)C(=O)[C@]34CCCN24)cc1`, the “hERG current change (%, negative = inhibition) at 10uM” value was -51.7%. In the case of `Cc1ccc(-c2nn(-c3cccc(F)c3)cc2CN2CCN(c3ccccn3)CC2)o1`, the “hERG current change (%, negative = inhibition) at 10uM” value is listed as -26.5%. Consider `O=C(Nc1ccc2c(c1)OCCO2)c1ccc(Br)cc1`, for which the “hERG current change (%, negative = inhibition) at 10uM” value is recorded as -3.81%. Regarding `CCCC(=O)c1ccc(N2CCN(C(=O)c3ccccc3Br)CC2)c(F)c1`, the “hERG current change (%, negative = inhibition) at 10uM” value turned out to be -23.7%. For `Cc1nn(CCCC(=O)O)c(C)c1[N+](=O)[O-]`, the “hERG current change (%, negative = inhibition) at 10uM” value amounted to 12.3%. In the case of `c1ccc(CC(Nc2ccccn2)c2ccccc2)cc1` (stereo not shown), the “hERG current change (%, negative = inhibition) at 10uM” value was -52.8%.

With `CC(C)Cn1c(N)c(C(=O)CSc2nc3ncc(Cl)cc3[nH]2)c(=O)n(C)c1=O`, the “hERG current change (%, negative = inhibition) at 10uM” value was -0.019%. On to `O=C(CCN1C(=O)COc2ccccc21)NCCCN1CCN(c2ccc(F)cc2)CC1`, for which the “hERG current change (%, negative = inhibition) at 10uM” value is listed as -63.7%. In the case of `C=CCn1c(=O)/c(=C/c2ccc(Cl)cc2)s/c1=C(/C#N)c1nnc2n1CCCCC2`, the “hERG current change (%, negative = inhibition) at 10uM” value was -43%.

Consider `COc1ccc(C(=O)Cn2nnc(-c3ccccc3NC(=O)C3CCCCC3)n2)cc1`, for which the “hERG current change (%, negative = inhibition) at 10uM” value is given as 2.23%. To `CC(=O)NCCOC(=O)c1nn(Cc2ccccc2)c(=O)c2ccccc12` belongs -22.4%; to `COC(=O)c1cc2c(s1)-c1ccccc1OC2`, 0.157%. Take `COCCOC(=O)c1cc(C(=O)c2cc(F)ccc2O)coc1=N`: the “hERG current change (%, negative = inhibition) at 10uM” value is listed as 9.29%. Regarding `Cc1cc(C)nc(SCc2ccc(C(=O)N/N=C/c3ccncc3)cc2)n1`, the “hERG current change (%, negative = inhibition) at 10uM” value is on record as -50.5%.

Turning to `Cc1ccc(CNC(=O)CCCOc2cc(=O)n(C)c3ccccc23)o1`, the “hERG current change (%, negative = inhibition) at 10uM” value is listed as -17.9%. As for `O=c1[nH]c(=S)n(CCC2=CCCCC2)c(O)c1C=NCc1cccnc1`, the “hERG current change (%, negative = inhibition) at 10uM” value is -0.946%.

Consider `CC(=O)c1cc(C#N)c(SCc2ccc([N+](=O)[O-])cc2)nc1C`, for which the “hERG current change (%, negative = inhibition) at 10uM” value is recorded as 17.7%. As to `CC(=O)Nc1sc2c(c1C(N)=O)CCN(Cc1ccccc1)C2.Cl`, the “hERG current change (%, negative = inhibition) at 10uM” value is -23.3%. The result for `CCOCCCn1c(=NC(=O)c2ccco2)c(C(=O)OCC)cc2c(=O)n3cccc(C)c3nc21` reads -74%; that for `COc1ccccc1Nc1nc(N)nc(CCl)n1`, 3.4%; that for `O=C(c1ccccc1)n1ccn(-c2ccccc2)c1=S`, -14.9%.

For `CCCCN(C)CCNC(=S)Nc1ccc2nc(N3CCN(CC)CC3)cc(C)c2c1`, the “hERG current change (%, negative = inhibition) at 10uM” value is on record as 2.83%. Consider `CC(=O)c1ccc(N2CCN(C(=O)CCS(=O)(=O)c3ccc4c(c3)CCN4C(C)=O)CC2)cc1`, for which the “hERG current change (%, negative = inhibition) at 10uM” value is on record as 3.77%. The result for `CCOC(=O)c1[nH]c(C)c(C(=O)N(C)C)c1C` reads 4.87%; that for `O=C(CN1CCN(C/C=C/c2ccccc2)CC1)Nc1ccc(F)cc1F`, -78.1%; that for `C(=N\Nc1nc(N2CCCC2)nc(N2CCCC2)n1)/c1ccncc1`, 2.85%.

`C=CCSc1nnc(CNC(=O)c2ccccc2C)n1C(C)C`: the “hERG current change (%, negative = inhibition) at 10uM” value was 5.68%. Consider `CC1CCCCC1NCC(=O)NCc1ccc(F)cc1.O=C(O)C(=O)O` (stereo not shown), for which the “hERG current change (%, negative = inhibition) at 10uM” value came out at -8.33%. With `COC(=O)c1ccc(N2CCCCC2)c(NC(=O)c2ccco2)c1`, the “hERG current change (%, negative = inhibition) at 10uM” value is recorded as -45.8%.

On to `O=C1CC(c2ccccc2)CC(O)=C1C=NCCN1CCN(C(=O)Cc2ccccc2)CC1` (stereo not shown), for which the “hERG current change (%, negative = inhibition) at 10uM” value is listed as -53%. With `Cc1c(Cl)ccc2c1NC(=O)C21NC(CCC(N)=O)[C@H]2C(=O)N(c3ccc(Cl)cc3)C(=O)[C@H]21` (stereo partly shown), the “hERG current change (%, negative = inhibition) at 10uM” value is 7.5%. On to `O=C(CCCOc1ccc(Cl)cc1Cl)Nc1ccccn1`, for which the “hERG current change (%, negative = inhibition) at 10uM” value was 24.2%. To `COCCCn1cnc2c(c1=O)c1nc3ccccc3nc1n2-c1ccccc1` belongs -56.6%; to `CCCc1nc(Nc2nc3ccccc3o2)nc(C)c1C(=O)OCC`, -18.3%. To `COc1ccc(Cl)cc1NC(=O)CN(C)C(=O)c1ccc2c(c1)CC(c1ccccc1)OC2=O` (stereo not shown) belongs -41.8%. As for `CCN(CC)S(=O)(=O)c1ccc(NS(=O)(=O)c2cccc(C)c2)cc1`, the “hERG current change (%, negative = inhibition) at 10uM” value came out at -20.4%. To `Cn1c(=O)cc2c3c(c(N4CCCCC4)ccc31)C(=O)c1ccccc1-2` belongs -63.2%; to `CCc1ccccc1NC(=S)N(CCN(C)C)Cc1cccs1`, -22.4%.

Regarding `COc1ccc2c(c1)[nH]c1c(=O)n(CC3CCCO3)cnc12` (stereo not shown), the “hERG current change (%, negative = inhibition) at 10uM” value is given as 11.1%. For `COc1cccc(NC(=O)CCNS(=O)(=O)c2ccc(Br)s2)c1`, the “hERG current change (%, negative = inhibition) at 10uM” value was -32.6%. As to `O=c1cc(N2CCN(c3ccccc3F)CC2)[nH]c(=O)n1-c1ccc(Br)cc1`, the “hERG current change (%, negative = inhibition) at 10uM” value is -16.7%. Take `CSc1nc(C)cc(C)c1C(N)=O`: the “hERG current change (%, negative = inhibition) at 10uM” value is 8.49%. The result for `O=C(COc1ccc(Cl)cc1Cl)NCCCNC(=O)c1cnccn1` reads -56.5%; that for `CC(=O)c1cccc(OCC(O)CN2CCN(S(=O)(=O)c3c(F)cccc3F)CC2)c1.O=C(O)C(=O)O` (stereo not shown), -31%; that for `O=C(CCNC(=O)c1ccccc1)OCN1C(=O)c2ccccc2C1=O`, -5.38%. Consider `Cc1cc(C)cc(C(=O)Nc2ccc(N3CCN(S(C)(=O)=O)CC3)cc2)c1`, for which the “hERG current change (%, negative = inhibition) at 10uM” value was 15.7%. In the case of `CCCOc1ccc(N2C(=O)CC(NCc3cccs3)C2=O)cc1` (stereo not shown), the “hERG current change (%, negative = inhibition) at 10uM” value turned out to be -18.6%. To `CCn1ccnc1CN(C)Cc1cn(-c2ccccc2)nc1-c1ccc(OC)cc1F` belongs -44.9%; to `C[N+]1(CC(=O)Nc2ccc(F)cc2)CCN(C(=O)c2ccco2)CC1.[Cl-]`, 13.2%. Consider `CC(C)CCNC(=O)NC(=O)CSc1nnc2ccccn12`, for which the “hERG current change (%, negative = inhibition) at 10uM” value is given as 15.6%. Consider `CC(=O)c1cnc(Nc2nc(C)c3ccccc3n2)nc1C`, for which the “hERG current change (%, negative = inhibition) at 10uM” value is 17.3%.

Turning to `Cc1ccc(C(=O)N2CCN(C(=O)N3CCOCC3)CC2)cc1`, the “hERG current change (%, negative = inhibition) at 10uM” value is reported as -5.64%.

With `COC(=O)c1c(SCC(=O)Nc2ccc(C)c(C)c2)nc(=O)[nH]c1C`, the “hERG current change (%, negative = inhibition) at 10uM” value was 2.16%.
